The list is not random: actives were taken first. Their share in the collection is about 5.2%.
Tau fluor cs – counter-screen for tau fibril formation inhibitors | actives 0.93% (n = 280,000) | tau K18 P301L Alexa594 fluorescence, heparin fibrillization | Potency, µM (top dose mostly 57.7 µM), without a hit: at the highest dose activity change, negative = decrease | AID 1463; note: potency is the fitted concentration of half-maximal effect; nearly all actives have a fitted effect of over 55% in size
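Human K18 P301L tau (15 uM unlabeled plus 0.24 uM Alexa 594-labeled, final) in 100 mM sodium acetate pH 7 was mixed with compound and 20 uM heparin and incubated 6 hr at 37 C.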
Tau ThT inhib – tau fibrillization inhibition (ThT binding); P10636; recombinant tau K18 P301L (four-repeat tau fragment), heparin-induced fibrillization, ThT fluorescence; Potency, µM (top dose mostly 57.4 µM), inactives show at the highest dose activity, negative = inhibition, actives largely listed as inhibitors; actives 2.1% (n = 270,000); AID 1460; note: potency is the fitted concentration of half-maximal effect; nearly all actives have a fitted effect of over 55% in size
Target sequence (P10636 561-689 P618L limits assumed): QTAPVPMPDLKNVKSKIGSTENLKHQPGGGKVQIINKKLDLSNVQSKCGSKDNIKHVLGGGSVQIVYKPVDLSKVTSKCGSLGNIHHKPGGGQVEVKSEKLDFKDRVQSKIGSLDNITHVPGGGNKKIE
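Heparin-induced (20 uM) aggregation of recombinant human K18 P301L tau, 15 uM unlabeled with 0.24 uM labeled, pH 7 acetate buffer, 6 hr at 37 C with compound. Fibrils quantified by 30 uM ThT fluorescence after 1 hr ambient incubation.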
FBPA coupling cs – counter-screen for Giardia aldolase inhibitors: coupling enzyme system | coupling enzyme system counterscreen, AmpLite Red fluorescence | activity change, negative = inhibition, % at 58.2 µM, hits read low | actives 0.67% (n = 290,000); in the data active = activity change below about -30%
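First, compound is pin-transferred into glyceraldehyde-3-phosphate coupling-enzyme reagent at 57.5 uM final and held 10 min at RT. Next, substrate, coupling system and AmpLite Red are added. After 20 min RT, fluorescence (525/598 nm) is read.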
Tau FP inhib – inhibitors of human tau fibril formation. K18 P301L tau heparin fibrillization, Alexa594 FP, 6 h. actives 0.39% (n = 280,000). Potency, µM (doses to about 57.7 µM), inactives show top-dose activity, negative = inhibition, hits mostly inhibitors; note: potency is the fitted concentration of half-maximal effect; nearly all actives have a fitted effect of over 55% in size
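K18 P301L tau (15 uM unlabeled/0.24 uM Alexa 594-labeled, final) + compound + heparin 20 uM final; 100 mM NaOAc pH 7; 6 hr 37 C; ThT 30 uM final added, 1 hr RT; FP ex 555/em 632 nm.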
Sfp inh – blocks B. subtilis Sfp PPTase activity; Potency, µM, for inactives: largest response in the series, negative = inhibition, most hits filed as inhibitors; Biochemical Sfp PPTase activity, qHTS; AID 1490; actives 3.5% (n = 310,000); Q9F4F7;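 note: the enzyme is Sfp with the accession as filed and its product quenches rhodamine fluorescence; potency is the fitted concentration of half-maximal effect; 0% = enzyme reaction without inhibitor and -100% = no enzyme wells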
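Step 1, compound plus 15 nM Sfp-PPTase, 15 min, room temperature. Step 2, add rhodamine-CoA (5 uM) and BHQ-2-YbbR (12.5 uM). Step 3, read 525/598 nm fluorescence at 0 and 30 min.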
Starred values were filed as active, the others as inactive; ? = inconclusive; · = not tested or not shown; [ ] = dose if it differs, or a comment. Unless noted, calls come from the whole dose curve; as a rule, active = well fitted curve in the direction sought with a large enough effect; inconclusive = small, poorly fitted or top-dose-only effect, or another doubt; inactive = no such curve, though single readings can be large; an effect the other way counts as inactive or inconclusive. Unless noted, % is set by controls: 0 for no effect and ±100 for the full control effect.

SMILES	Tau fluor cs	Tau ThT inhib	FBPA coupling cs	Tau FP inhib	Sfp inh
Cc1ccc(/C=C/C(=O)N2CC(=O)Nc3ccccc32)o1	-9.1%	-18.0%	-13.7	-13.7%	7.08µM*
CN(C)c1ccc(NC(=O)CSCc2nc3c(nnn3Cc3ccc(F)cc3)c(=O)[nH]2)cc1	-14.6%	?	-36.5*	0.0%	21.0%
NC(=O)[C@@H]1CCCN1C(=O)[C@H](Cc1cnc[nH]1)NC(=O)[C@@H]1CCC(=O)N1	·	·	·	·	11.8%
COc1ccc2nc3ccccc3nc2c1N	?	10µM*	-5.9	?	4.47µM*
Cc1cccc(C)c1NC(=O)Cn1c(=O)n(Cc2ccco2)c(=O)c2ccc(C(=O)NC3CCCC3)cc21	-9.7%	-0.8%	·	?	·
COc1ccc(-c2nc3cnc(N4CCN(C)CC4)nc3n(-c3ccc(OC)cc3)c2=O)cc1	·	·	-0.6	·	-22.0%
O=C1c2cccc3cccc(c23)C(=O)N1CC1CCN(CC(O)COc2ccc3ccccc3c2)CC1 (stereo unspecified)	15.8µM*[quencher]	12.6µM*	·	-5.0%	8.5%
N#C/C(=C\c1ccccc1[N+](=O)[O-])C(=O)NC1CCCCC1	-19.2%	?	-4.4	4.9%	89.1µM*
CCOC(=O)c1sc(C)c2c1NC(c1ccc(N(C)C)cc1)NC2=O (stereo unspecified)	-10.5%	-12.7%	-0.4	-1.8%	2.7%
O=[N+]([O-])c1ccc2nc(C(O)C(O)c3nc4ccc([N+](=O)[O-])cc4[nH]3)[nH]c2c1 (stereo unspecified)	·	·	1.2	·	17.0%
O=C1N=C(N2CCN(c3ccccc3)CC2)S/C1=C/c1cccs1	-19.4%	?	0.7	6.9%	-3.1%
CCCc1nc2c(sc3nc4c(cc32)COC(C)(C)C4)c(=O)n1Cc1ccco1	-0.3%	-3.0%	-0.3	7.1%	28.2µM*
Nc1nc(O)c(N=Nc2ccc(S(N)(=O)=O)cc2)c(=O)[nH]1	·	·	-0.5	·	-7.3%
COc1ccc(C(=O)/C=C/c2ccc(N3CCCCC3)c([N+](=O)[O-])c2)c(OC)c1	?	3.98µM*	-1.6	3.9%	-11.0%
Cc1ccoc1C(=O)NCCNc1ccc(Cl)cc1[N+](=O)[O-]	-23.8%	11.2µM*	-4.3	4.3%	-21.7%
O=C(CC1N=C2c3ccccc3N=C(SCc3ccccc3Cl)N2C1=O)NC1CCCCC1 (stereo unspecified)	-1.7%	-6.9%	·	5.1%	·
Clc1cccc(/C(Cc2nc3ccccc3[nH]2)=N\Nc2ccccc2)c1	7.08µM*[quencher]	?	1.2	?	10.8%
CCOc1ccc(C2C(=O)N(C3CCCCCC3)CC(=O)N2CCC2=CCCCC2)cc1OC (stereo unspecified)	-10.4%	-16.4%	·	0.8%	·
COc1cc2cc3c4c(cc(OC)c(OC)c4c2cc1OC)CCN3C	12.6µM*[quencher]	10µM*	-45.1*	?	70.8µM*
CCOc1ccc(S(=O)(=O)N(C)CC(=O)NCc2ccco2)cc1	·	·	1.4	·	10.1%
CC(C)c1cc(C(=O)N/N=C/c2c[nH]c3ccccc23)n[nH]1	-16.3%	·	0.2	7.5%	-2.8%
Cc1ccc2oc(-c3ccc(C)c(NC(=O)/C=C/c4ccc(Cl)cc4)c3)nc2c1	-6.0%	-2.7%	·	-16.5%	·
COc1ccc(OC)c(C(=O)CSc2nc3cccnc3n2C)c1	-0.1%	-3.4%	-40.4*	2.0%	79.4µM*
S=C(Nc1cccc(Cl)c1)N(CCCN1CCCC1)Cc1cccn1Cc1ccc(Cl)cc1	?	?	-1.2	-0.4%	63.1µM*
Cc1ccc(NC(=O)CSc2nsc(SCC(=O)Nc3ccc(C)cc3C)c2C#N)c(C)c1	-1.0%	8.1%	0.6	-10.4%	5.9%
SMILES	Tau fluor cs	Tau ThT inhib	FBPA coupling cs	Tau FP inhib	Sfp inh
COC(=O)[C@H](Cc1ccccc1)NC(=O)O[C@@H]1C(=O)c2cc(OC)ccc2O[C@H]1c1cccc(OC)c1	-14.4%	-9.9%	3.3	-3.0%	-21.8%
CC1(C)CC(=O)C(CS(=O)(=O)c2ccccc2)=C(O)C1	·	·	·	·	50.1µM*
CCCCC(=O)NC(=S)Nc1cccc(NC(=O)CC)c1	-1.8%	-6.6%	0.0	3.1%	-9.8%
COCC(=O)Nc1ccc(S(=O)(=O)NCC2CCCO2)cc1 (stereo unspecified)	·	·	0.9	·	11.4%
CCCN(CCC)CCNC(=O)CN1C(=O)COc2ccc(S(=O)(=O)N3CCC(C)CC3)cc21	-8.6%	-3.3%	·	-4.5%	·
Cc1cc(C)c(CSc2nnc(C)n3c2cc2occc23)c(C)c1	-22.2%	?	·	-10.4%	·
O=C(/C=C/c1ccco1)N(Cc1cccc(Cl)c1)C1CCS(=O)(=O)C1 (stereo unspecified)	-18.6%	?	2.1	?	31.6µM*
O=C(CN1C(=O)/C(=C2\SC(=S)N(C3CCS(=O)(=O)C3)C2=O)c2ccccc21)Nc1ccccc1 (stereo unspecified)	?	?	0.0	9.8%	28.2µM*
N#Cc1c(/N=C/c2cc3ccccc3s2)sc2c1CCC2	-6.8%	1.26µM*	0.9	-0.9%	-28.3%
CN1CCC(N(C)CC(=O)Nc2ccc3c(c2)OC(F)(F)O3)CC1	-7.4%	-12.3%	5.8	-4.3%	50.1µM*
CCOc1ccc(C(=O)Nc2ccc(N3CCCC3)cc2)cc1	?	8.91µM*	-1.5	6.3%	?
CCCC/C=C/[C@@H](c1ccccc1)C1COC(=O)CC1O (stereo partly specified)	·	·	6.9	·	6.5%
COCCN=c1scc(-c2cccs2)n1/N=C/c1ccc(O)c(O)c1O	2.2%	5.5%	-33.4*	5.9%	7.08µM*
CN1CCc2c(sc(N)c2C(N)=O)C1	-15.0%	?	-33.1*	?	56.2µM*
O=[N+]([O-])c1ccc(C2Oc3ccccc3C3CC(c4ccccc4)=NN32)s1 (stereo unspecified)	14.1µM*[quencher]	14.1µM*	-10.8	?	-14.8%
N=C1/C(=C/c2coc3ccccc3c2=O)C(=O)N=C2SC(c3ccco3)=NN12	-19.0%	?	-4.9	-10.4%	39.8µM*
C=C(C)CSC1=C(C#N)C(c2ccccc2Cl)CC(=O)N1 (stereo unspecified)	-13.3%	-10.8%	2.6	-10.7%	44.7µM*
COc1ccc(CN=Cc2[nH]c3ccc(Br)c(Cl)c3c2O)cc1	?	15.8µM*	-30.4*	?	-16.8%
O=C(Nc1ccc(Br)cc1)c1cccc(C(=O)Nc2ccc(Br)cc2)c1	-11.7%	6.0%	·	-18.3%	·
CCc1ccccc1NC(=O)CN(Cc1ccccc1)S(=O)(=O)c1ccc(Br)cc1	-10.4%	?	·	0.3%	·
O=C(c1ccccc1)N1N=C(c2ccccc2)CC1(O)C(F)(F)F (stereo unspecified)	·	·	0.5	·	0.2%
O=C(Nc1ccc2nc(SCC(=O)N3CCCc4ccccc43)sc2c1)c1ccccc1	?	-11.2%	·	?	·
Cc1ccc(-n2c(-c3ccco3)n[nH]c2=S)cc1	-9.4%	-5.7%	6.7	-7.2%	79.4µM*
CC(=O)C1=C(c2ccc(Br)cc2)C(=O)c2ccccc2C1=O	?	8.91µM*	-69.7*	?	-14.8%
Cc1c(Cl)cccc1NC(=O)Nc1ccc2snnc2c1	10µM*[quencher]	?	·	17.8µM*	·
O=C(Nc1nc2ccccc2s1)c1ccc(N2CCCCC2)c([N+](=O)[O-])c1	?	4.47µM*	-0.7	-13.9%	-26.5%
